Test results reported in the supplement of paper PMC11732987, “Enantioselective OTUD7B fragment discovery through chemoproteomics screening and high-throughput optimisation” (Communications Chemistry, 2025).

Legend:
Test in all cases: log2 ratio of Biotin-Ahx-Ub-VS probe labelling (fragment/DMSO); higher = less target engagement (more negative = stronger competition), active = hit call of the paper (q ≤ 0.05, log2 ratio ≤ -1)
Details in all cases: compound concentration: 200 uM; treatment time: 3 h
USP19 = molecular target: T1, USP19 (UniProt O94966)
T1 sequence (whole entry): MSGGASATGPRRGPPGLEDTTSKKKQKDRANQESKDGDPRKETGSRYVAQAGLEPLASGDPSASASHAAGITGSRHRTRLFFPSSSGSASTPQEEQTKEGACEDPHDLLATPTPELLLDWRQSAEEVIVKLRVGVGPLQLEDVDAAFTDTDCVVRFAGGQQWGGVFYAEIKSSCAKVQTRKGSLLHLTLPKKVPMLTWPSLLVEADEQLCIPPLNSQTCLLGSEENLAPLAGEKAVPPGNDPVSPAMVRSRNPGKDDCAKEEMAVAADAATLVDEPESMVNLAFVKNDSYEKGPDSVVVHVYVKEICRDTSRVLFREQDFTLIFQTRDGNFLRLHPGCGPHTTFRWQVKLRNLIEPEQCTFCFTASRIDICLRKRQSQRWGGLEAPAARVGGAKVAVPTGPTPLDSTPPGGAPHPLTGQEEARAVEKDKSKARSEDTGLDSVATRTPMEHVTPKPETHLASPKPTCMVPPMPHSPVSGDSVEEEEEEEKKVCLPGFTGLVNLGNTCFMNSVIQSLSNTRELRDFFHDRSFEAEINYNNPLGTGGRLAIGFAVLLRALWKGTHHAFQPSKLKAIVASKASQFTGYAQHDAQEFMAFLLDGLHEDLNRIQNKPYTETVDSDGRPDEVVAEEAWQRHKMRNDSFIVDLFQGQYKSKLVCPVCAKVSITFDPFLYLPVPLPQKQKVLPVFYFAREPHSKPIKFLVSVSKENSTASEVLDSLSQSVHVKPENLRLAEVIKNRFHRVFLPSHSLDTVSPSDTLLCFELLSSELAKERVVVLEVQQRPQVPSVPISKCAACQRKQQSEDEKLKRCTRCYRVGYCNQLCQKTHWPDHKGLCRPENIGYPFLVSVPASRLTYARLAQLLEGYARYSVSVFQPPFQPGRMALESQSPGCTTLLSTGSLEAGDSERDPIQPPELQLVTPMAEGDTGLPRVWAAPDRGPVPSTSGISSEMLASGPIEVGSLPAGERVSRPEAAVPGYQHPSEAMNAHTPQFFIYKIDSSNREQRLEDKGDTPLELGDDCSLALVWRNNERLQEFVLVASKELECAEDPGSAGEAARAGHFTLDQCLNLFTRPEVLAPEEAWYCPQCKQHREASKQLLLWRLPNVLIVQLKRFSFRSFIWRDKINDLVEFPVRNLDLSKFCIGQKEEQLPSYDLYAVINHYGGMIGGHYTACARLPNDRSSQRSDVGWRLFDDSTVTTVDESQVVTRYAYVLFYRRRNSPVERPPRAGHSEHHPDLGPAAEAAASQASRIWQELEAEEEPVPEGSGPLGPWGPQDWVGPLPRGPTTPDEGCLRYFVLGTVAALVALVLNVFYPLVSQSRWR
In short: (§1)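 Fragment (200 µM) or vehicle was incubated for 3 h with triplicate HEK293T lysate samples of 495 µg, which were then treated with Biotin-Ahx-Ub-VS at 0.5 µM final for 1 h. Labelled DUBs were enriched on NeutrAvidin, digested with LysC and trypsin, and analysed by diaPASEF LC-MS/MS. Values are average log2 fragment/vehicle ratios from an unpaired t-test on global-median-normalised Spectronaut label-free quantities, using proteins with ≥2 unique peptides.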

USP22 = molecular target: T2, USP22 (UniProt Q9UPT9)
T2 sequence (whole entry): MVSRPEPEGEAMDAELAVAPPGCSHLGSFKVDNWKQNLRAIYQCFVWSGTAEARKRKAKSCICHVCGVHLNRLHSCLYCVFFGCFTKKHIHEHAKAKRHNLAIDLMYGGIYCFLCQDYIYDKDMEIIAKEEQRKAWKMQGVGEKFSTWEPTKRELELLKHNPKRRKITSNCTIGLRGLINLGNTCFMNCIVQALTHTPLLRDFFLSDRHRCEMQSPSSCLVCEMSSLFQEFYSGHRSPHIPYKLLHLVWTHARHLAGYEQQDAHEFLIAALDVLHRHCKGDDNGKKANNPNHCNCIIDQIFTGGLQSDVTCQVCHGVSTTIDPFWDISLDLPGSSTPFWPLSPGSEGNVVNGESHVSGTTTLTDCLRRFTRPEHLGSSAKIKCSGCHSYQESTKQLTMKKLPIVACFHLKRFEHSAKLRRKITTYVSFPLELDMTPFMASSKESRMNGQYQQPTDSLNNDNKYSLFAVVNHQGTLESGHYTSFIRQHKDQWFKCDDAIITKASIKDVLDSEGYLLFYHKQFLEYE
In short: as §1

USP24 = USP24 (UniProt Q9UPU5)
In short: as §1

USP25 = molecular target: T3, USP25 (UniProt Q9UHP3)
T3 sequence (whole entry): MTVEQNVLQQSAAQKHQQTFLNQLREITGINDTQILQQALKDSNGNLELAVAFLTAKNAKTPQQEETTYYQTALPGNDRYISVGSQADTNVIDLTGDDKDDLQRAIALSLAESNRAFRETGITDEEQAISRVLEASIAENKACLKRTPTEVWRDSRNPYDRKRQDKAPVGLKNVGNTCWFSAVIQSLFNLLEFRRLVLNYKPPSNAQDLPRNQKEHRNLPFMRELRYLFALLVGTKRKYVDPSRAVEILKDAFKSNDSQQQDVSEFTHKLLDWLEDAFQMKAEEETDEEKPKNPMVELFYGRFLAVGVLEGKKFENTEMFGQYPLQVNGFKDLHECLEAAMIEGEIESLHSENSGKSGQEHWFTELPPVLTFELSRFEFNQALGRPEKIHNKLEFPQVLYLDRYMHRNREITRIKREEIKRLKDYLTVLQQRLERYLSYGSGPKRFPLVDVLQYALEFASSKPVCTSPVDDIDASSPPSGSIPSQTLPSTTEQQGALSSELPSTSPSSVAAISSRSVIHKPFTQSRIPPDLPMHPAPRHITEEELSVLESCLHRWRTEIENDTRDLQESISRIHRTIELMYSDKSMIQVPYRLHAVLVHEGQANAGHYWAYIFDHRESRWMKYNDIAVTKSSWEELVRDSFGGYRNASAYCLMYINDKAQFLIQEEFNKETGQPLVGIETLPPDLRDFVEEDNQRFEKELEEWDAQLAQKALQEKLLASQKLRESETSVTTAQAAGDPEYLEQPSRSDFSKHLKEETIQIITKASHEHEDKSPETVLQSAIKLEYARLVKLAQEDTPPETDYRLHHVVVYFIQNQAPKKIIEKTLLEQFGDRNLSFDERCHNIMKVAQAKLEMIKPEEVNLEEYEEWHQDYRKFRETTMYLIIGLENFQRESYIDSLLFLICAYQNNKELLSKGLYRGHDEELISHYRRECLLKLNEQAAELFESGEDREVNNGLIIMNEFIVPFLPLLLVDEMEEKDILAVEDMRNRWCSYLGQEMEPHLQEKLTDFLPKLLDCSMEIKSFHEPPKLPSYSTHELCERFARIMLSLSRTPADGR
In short: as §1

USP28 = molecular target: T4, USP28 (UniProt Q96RU2)
T4 sequence (whole entry): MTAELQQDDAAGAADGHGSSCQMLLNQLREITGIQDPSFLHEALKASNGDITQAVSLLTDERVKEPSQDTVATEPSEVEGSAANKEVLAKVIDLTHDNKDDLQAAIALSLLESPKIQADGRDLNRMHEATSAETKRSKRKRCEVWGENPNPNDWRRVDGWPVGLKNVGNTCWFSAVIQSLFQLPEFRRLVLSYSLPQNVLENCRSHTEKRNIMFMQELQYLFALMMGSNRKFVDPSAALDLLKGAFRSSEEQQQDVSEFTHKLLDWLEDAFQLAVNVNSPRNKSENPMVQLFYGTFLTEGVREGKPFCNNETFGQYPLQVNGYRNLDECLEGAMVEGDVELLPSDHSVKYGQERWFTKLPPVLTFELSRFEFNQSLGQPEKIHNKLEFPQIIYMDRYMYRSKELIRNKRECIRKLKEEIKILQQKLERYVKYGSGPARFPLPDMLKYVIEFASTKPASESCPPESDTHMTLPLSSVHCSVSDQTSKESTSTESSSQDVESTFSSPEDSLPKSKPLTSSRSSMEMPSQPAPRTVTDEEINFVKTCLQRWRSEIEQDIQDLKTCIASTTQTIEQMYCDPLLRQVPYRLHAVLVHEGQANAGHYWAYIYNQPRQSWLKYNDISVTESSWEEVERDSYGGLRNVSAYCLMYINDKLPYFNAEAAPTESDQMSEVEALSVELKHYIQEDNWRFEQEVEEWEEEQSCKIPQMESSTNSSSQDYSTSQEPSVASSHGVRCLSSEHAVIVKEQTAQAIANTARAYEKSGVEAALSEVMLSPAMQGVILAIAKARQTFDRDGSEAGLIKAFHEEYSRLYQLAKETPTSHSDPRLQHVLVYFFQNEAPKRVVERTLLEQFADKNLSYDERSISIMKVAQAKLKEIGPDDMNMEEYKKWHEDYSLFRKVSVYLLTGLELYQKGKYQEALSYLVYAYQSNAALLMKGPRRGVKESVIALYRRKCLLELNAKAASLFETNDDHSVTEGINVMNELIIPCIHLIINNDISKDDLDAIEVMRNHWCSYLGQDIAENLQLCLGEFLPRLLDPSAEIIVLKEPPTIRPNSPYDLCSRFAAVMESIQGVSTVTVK
In short: as §1

Measured: log2 ratio of Biotin-Ahx-Ub-VS probe labelling

Sequence of USP24 (Q9UPU5 whole entry): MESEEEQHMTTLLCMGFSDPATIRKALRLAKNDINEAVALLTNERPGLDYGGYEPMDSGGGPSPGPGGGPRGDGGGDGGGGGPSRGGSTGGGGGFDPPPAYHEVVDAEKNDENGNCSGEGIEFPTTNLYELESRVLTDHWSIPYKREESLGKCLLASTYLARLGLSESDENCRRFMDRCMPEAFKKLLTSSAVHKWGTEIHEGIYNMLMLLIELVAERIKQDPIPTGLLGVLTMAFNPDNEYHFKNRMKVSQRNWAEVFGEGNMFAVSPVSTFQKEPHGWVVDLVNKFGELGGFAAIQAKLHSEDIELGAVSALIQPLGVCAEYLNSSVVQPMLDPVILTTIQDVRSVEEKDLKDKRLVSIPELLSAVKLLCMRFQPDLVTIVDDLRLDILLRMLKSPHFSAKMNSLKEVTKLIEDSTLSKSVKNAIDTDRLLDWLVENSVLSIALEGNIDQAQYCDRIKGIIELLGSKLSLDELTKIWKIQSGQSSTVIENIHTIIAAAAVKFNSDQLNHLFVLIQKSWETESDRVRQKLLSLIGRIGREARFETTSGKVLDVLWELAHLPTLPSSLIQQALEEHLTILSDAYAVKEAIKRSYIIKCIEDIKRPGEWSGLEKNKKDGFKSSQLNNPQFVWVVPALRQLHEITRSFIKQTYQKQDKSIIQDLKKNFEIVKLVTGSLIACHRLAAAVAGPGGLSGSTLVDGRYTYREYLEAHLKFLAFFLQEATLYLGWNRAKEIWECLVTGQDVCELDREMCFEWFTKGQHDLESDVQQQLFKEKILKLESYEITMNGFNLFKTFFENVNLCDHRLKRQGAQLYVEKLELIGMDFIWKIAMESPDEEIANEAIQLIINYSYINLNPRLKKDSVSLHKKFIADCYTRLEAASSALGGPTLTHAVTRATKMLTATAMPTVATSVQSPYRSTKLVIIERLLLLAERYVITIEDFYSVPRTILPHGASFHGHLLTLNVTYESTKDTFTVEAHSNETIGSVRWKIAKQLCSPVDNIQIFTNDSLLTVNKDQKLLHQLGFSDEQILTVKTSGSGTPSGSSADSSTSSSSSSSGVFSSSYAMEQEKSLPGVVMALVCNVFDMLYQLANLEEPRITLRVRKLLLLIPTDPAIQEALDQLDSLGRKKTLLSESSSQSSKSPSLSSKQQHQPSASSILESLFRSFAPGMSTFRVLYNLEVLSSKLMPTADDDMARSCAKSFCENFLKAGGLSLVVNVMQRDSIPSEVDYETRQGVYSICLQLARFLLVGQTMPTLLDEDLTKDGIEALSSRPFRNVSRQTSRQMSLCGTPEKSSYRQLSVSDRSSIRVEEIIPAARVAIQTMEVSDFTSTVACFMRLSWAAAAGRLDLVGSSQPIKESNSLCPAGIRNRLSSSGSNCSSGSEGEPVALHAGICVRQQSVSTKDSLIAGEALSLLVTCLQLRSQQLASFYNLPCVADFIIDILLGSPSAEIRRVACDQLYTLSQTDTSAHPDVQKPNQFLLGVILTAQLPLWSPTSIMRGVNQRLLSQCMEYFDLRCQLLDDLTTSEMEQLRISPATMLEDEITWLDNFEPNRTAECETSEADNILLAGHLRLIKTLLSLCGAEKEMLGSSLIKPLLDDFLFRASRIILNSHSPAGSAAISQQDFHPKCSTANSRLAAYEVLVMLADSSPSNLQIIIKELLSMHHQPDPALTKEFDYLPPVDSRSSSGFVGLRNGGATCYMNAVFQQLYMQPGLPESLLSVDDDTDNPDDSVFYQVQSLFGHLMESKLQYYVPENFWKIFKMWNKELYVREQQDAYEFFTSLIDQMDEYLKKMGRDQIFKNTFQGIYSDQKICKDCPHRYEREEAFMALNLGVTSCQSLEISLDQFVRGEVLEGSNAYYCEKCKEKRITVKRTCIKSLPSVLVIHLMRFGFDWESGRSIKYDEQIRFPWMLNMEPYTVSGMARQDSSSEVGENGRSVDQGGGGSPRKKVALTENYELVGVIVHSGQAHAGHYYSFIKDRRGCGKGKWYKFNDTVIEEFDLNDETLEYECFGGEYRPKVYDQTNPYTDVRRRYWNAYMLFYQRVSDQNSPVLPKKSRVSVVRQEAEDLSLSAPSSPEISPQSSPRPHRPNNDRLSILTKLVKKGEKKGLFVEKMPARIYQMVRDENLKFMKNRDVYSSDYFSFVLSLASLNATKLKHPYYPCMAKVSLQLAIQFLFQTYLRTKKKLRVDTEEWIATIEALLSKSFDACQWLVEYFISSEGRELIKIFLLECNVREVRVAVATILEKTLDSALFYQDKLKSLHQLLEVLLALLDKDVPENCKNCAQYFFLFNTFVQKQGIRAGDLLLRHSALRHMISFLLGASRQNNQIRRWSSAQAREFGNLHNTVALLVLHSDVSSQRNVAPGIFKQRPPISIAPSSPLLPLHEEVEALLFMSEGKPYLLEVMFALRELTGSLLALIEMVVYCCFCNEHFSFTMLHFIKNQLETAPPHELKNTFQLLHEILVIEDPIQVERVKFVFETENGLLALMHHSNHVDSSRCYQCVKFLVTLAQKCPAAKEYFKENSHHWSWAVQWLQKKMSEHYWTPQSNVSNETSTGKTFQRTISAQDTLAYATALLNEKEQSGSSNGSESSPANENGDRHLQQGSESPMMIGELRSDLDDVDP

O=C(CCl)N1CC2(CCOCC2)C1
inactive: USP19 -0.144 | USP22 0.0357 | USP24 -0.194 | USP25 -0.275 | USP28 -0.375
